In the library only some 3.1% were active in any assay of this set; here they are far more common.
FadD28 binding = M. tuberculosis FadD28 bisubstrate binding inhibition. FadD28 bisubstrate probe binding, fluorescence polarization. inhibition, % at 12.5 µM. 0.22% of 360,000 active. AID 588549; in the data active = inhibition above about 8.5%, passing the limit was not always enough
FBA Mtb inh = inhibits M. tuberculosis FBA enzyme; inhibition, % at 1 µM; P9WQA3; purified M. tuberculosis FBA, fluorescence read-out; AID 588726; 2.3% of 360,000 active; in the data active = inhibition above about 27%;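 note: 0% = vehicle and 100% = reference inhibitor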
Target sequence (P9WQA3 whole entry, looked up): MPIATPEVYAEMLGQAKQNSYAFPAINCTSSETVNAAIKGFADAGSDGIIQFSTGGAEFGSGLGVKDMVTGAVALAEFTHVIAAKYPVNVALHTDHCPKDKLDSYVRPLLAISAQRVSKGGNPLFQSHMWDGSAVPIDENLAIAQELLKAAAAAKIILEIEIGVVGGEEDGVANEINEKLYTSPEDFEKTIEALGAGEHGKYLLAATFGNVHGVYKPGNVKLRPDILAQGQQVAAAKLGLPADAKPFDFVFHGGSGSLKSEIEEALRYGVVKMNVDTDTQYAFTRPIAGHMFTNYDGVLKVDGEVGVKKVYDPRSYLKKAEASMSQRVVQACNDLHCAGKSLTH
Mtb BioA inh = inhibitors of Mycobacterium tuberculosis BioA enzyme; purified M. tuberculosis BioA enzyme, plate reader; inhibition, % at 9.99 µM; 0.096% of 360,000 active; in the data active = inhibition above about 40%
3CLpro inhibitor = SARS-CoV 3CLpro protease inhibition. inhibition, % at 6 µM. recombinant SARS-CoV 3CLpro, quenched FRET peptide cleavage. 0.14% of 290,000 active. AID 1706; in the data active = inhibition above about 12%
GDH-TPI counter = GDH-TPI coupled enzyme inhibition counter-screen; 1.2% of 360,000 active; inhibition, % at 4.8 µM; GDH-TPI coupled enzyme counterscreen, NADH absorbance; AID 588335; in the data active = inhibition above about 30%;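 note: 0% = DMSO wells and 100% = wells lacking the enzyme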
The depositor's hits bear a star; ? = inconclusive; . = not tested or not shown; + = active, no number.

SMILES	FadD28 binding	FBA Mtb inh	Mtb BioA inh	3CLpro inhibitor	GDH-TPI counter
CCN(CC)C(=O)c1c(-c2ccccc2)oc2ccc(OC)cc12	-4.5	0.2	.	-8.8	-4.4
Cc1cc(C)cc(NC(=O)Nc2ccc3c(c2)C(=O)N(C)[C@@H]2CC[C@H](CC(=O)O)O[C@@H]2CO3)c1	.	.	11.9	.	.
O=C(O)c1ccc(N/N=C/c2ccc(F)c(F)c2)cc1	2.8	0.9	.	3.3	58.3*
Cc1cc(=O)[nH]c(N/N=C/c2ccc(Br)s2)n1	-3.6	-3.5	1.4	3.6	41.9*
COc1cccc(CNC(=O)C[C@@H]2CC[C@H](NC(C)=O)[C@H](CO)O2)c1	.	.	-2.0	.	.
Cc1ccc(NC(=O)C2CCCN(S(=O)(=O)c3c(C)noc3/C=C/N(C)C)C2)cc1F (stereo not given)	0.4	0.5	.	-0.1	40.1*
Cc1cc(C)nc(NC(=O)c2cnc3sccn3c2=O)n1	-4.4	3.9	0.6	-3.9	45.7*
COc1ccc(-c2nn(CCC(=O)O)cc2CCC(=O)O)cc1	2.6	2.4	-5.1	6.8	-0.6
Cc1nc(NC(=O)c2cc3c(s2)CCCCC3)sc1C(=O)N(C)C	0.3	-1.0	-6.4	2.7	16.3
C[C@@H]1CCCCO[C@H](CN(C)C(=O)Nc2ccc(F)cc2)[C@H](C)CN([C@@H](C)CO)C(=O)c2cc(NS(=O)(=O)c3ccccc3)ccc2O1	.	.	-0.4	.	.
O=C(CCN1C(=O)c2cccc3cccc(c23)C1=O)NCc1ccco1	-1.9	9.3	.	1.1	13.1
CC(/C=C1\SC(=S)N(NC(=O)c2cccc(O)c2)C1=O)=C\c1ccccc1	-5.0	-4.0	-1.3	3.1	10.2
CCOc1ccccc1-c1c2cc(O)c(=O)cc-2oc2cc(O)c(O)cc12	130.7*	-7.2	.	0.6	2.6
CCOc1cc(C(C(=O)NCC2CCCO2)N(C(=O)Cn2nnc3ccccc32)c2ccc(OC)c(OC)c2)ccc1O (stereo not given)	-1.0	0.1	-3.7	0.2	9.0
O=C(C[C@H]1CC[C@@H](NC(=O)Cc2ccccn2)[C@@H](CO)O1)NCCc1ccccc1	.	.	-2.0	.	.
C[C@H](CO)N1C[C@H](C)[C@@H](CN(C)S(=O)(=O)c2cn(C)cn2)Oc2c(cccc2N(C)C)C1=O	.	.	-1.1	.	.
C[C@H]1CN([C@@H](C)CO)C(=O)c2cc(C#CC(C)(C)O)cnc2O[C@@H]1CN(C)Cc1cncnc1	.	.	-3.0	.	.
Nc1nnc(N2CCCCC2)s1	1.0	3.9	-0.4	-1.6	3.4
Cc1cc(C)n2cc(CSCc3ccccc3)nc2n1	-2.6	159.6*	7.5	-3.4	-0.9
COc1ccccc1Nc1ccc2c(O)cc(S(=O)(=O)O)cc2c1	69.7*	21.4	2.2	.	17.7
CCNC(=O)C[C@@H]1CC[C@H]2[C@@H](COC[C@H](O)CN2C(=O)c2cc(Cl)cc(Cl)c2)O1	.	.	-1.0	.	.
O=[N+]([O-])c1ccc(/C=[N+](\[O-])[C@@H]2CCCC[C@@H]2/[N+]([O-])=C/c2ccc([N+](=O)[O-])o2)o1	-0.5	-0.8	-0.6	-5.2	34.0*
COc1ccc(CN2C[C@@H](O)COC[C@@H]3O[C@H](CC(=O)NCCN4CCCC4)CC[C@H]32)cc1	.	.	-1.3	.	.
CC(=O)C1=C(O)C(=CC=Cc2ccccc2)OC1=O	2.5	1.9	-0.3	.	31.0*
C[C@H]1CN([C@@H](C)CO)C(=O)c2cc(C#CC3CCCCC3)cnc2O[C@@H]1CN(C)C(=O)c1ccncc1	.	.	-0.8	.	.
SMILES	FadD28 binding	FBA Mtb inh	Mtb BioA inh	3CLpro inhibitor	GDH-TPI counter
CC=Cc1ccc2n(c1=O)C[C@@H]1[C@@H](CO)[C@H](C(=O)N(C)C)[C@H]2N1CC1CCOCC1 (mixture of isomers)	.	.	0.8	.	.
O=C(NC[C@H]1N[C@H](CO)[C@@H]1c1ccc(C2=CCCCC2)cc1)c1ccccc1	.	.	2.7	.	.
COc1cc(/C=N/NC(=O)c2cc(-c3ccc4c(c3)OCO4)n[nH]2)ccc1O	-3.5	-2.7	.	-9.1	38.9*
CC(=O)NCc1ccc(-c2nc3ccccc3s2)cc1	-4.2	-1.4	-1.1	1.1	-1.3
N#Cc1c(SCC(=O)Nc2nc3ccccc3s2)sc2c(O)cc(=O)[nH]c12	12.1*	0.3	-0.3	.	22.8
CCOC(=O)N1CCN(c2ncnc3c2[nH]c2ccc(OC)cc23)CC1	0.7	124.7*	3.2	-5.0	15.1
O=[N+]([O-])c1ccc(CNc2ccc(Cl)cc2)s1	10.1*	0.8	4.8	-1.0	12.6
COc1ccc(-c2cc(C(F)(F)F)n3nc(C(=O)N4CCOCC4)nc3n2)cc1	-0.1	0.1	.	4.7	43.7*
Cc1cc(C(=O)N/N=C/c2ccc(-c3ccc([N+](=O)[O-])cc3Cl)o2)n[nH]1	0.8	0.0	-0.6	3.0	21.7
c1ccc2c(Nc3nnc(-c4ccncc4)s3)cccc2c1	-0.8	0.3	-4.2	-0.7	37.5*
COc1ccc(/C=C2\SC(=S)N(NC(=O)c3ccncc3)C2=O)cc1OC	.	.	.	7.8	.
Cc1cc(C)nc(NS(=O)(=O)c2ccc(N/C=C/C(=O)c3ccc(Cl)c(Cl)c3)cc2)n1	-2.3	4.8	-0.6	4.7	6.4
COc1ccc(C2CC(c3ccccc3)=NN2S(=O)(=O)c2ccccc2)cc1 (stereo not given)	-1.9	1.9	-1.1	4.9	5.2
Cc1c(/C=N/n2cnnc2)c2ccccc2n1CCOc1ccc(Cl)cc1	-6.1	-2.6	-1.0	1.7	27.6
CC(C)(C)CC(=O)Nc1ccc(-c2cn3cccnc3n2)cc1	-0.5	+	-1.2	-1.8	15.2
C=CCSc1nnc(-c2ccccc2N=Cc2c(C)[nH]n(-c3ccccc3)c2=O)c(=O)[nH]1	-2.4	0.2	-0.2	2.2	42.8*
C[C@H](CO)N1C[C@H](C)[C@H](CN(C)C(=O)C2CC2)Oc2cc(C#C[C@@H](C)O)ccc2S1(=O)=O	.	.	1.0	.	.
CCCCCCCCCCCCCCCCn1cc[n+](CC(C)=O)c1	35.6*	-0.9	.	6.9	-10.0
COP(=O)(OC)c1nc(-c2cccc3ccccc23)oc1N1CCCCC1	-0.6	+	1.6	0.3	9.8
O=C(O)c1cc(NN=Nc2ccc(Br)cc2)cc([N+](=O)[O-])c1	?	-0.6	.	0.1	31.0*
C/C(=N\NS(=O)(=O)c1ccc(C)c([N+](=O)[O-])c1)c1cc2ccccc2o1	-0.3	-3.3	1.5	-1.1	40.8*
CN1[C@@H]2c3ccc(-c4ccc(F)cc4)c(=O)n3C[C@@H]2[C@@H](CO)[C@@H]1C(=O)Nc1ccccc1	.	.	18.0	.	.
Cc1nn(-c2ccccn2)c2c1-c1nc(N3CCOCC3)ncc1CC2	-3.2	113.7*	.	-0.9	16.7
CCCOC(=O)c1c(N)n(Cc2cccs2)c2nc3ccccc3nc12	-11.4	173.3*	2.4	1.7	10.6
COc1ccc2c3c(cccc13)C(=O)CC2	47.4*	-3.0	.	-1.4	8.8
CN(C)N1C(=O)/C(=C/c2ccco2)SC1=Nc1ccccc1	-1.0	4.7	.	.	40.1*
C[C@H]1CN([C@@H](C)CO)C(=O)c2cccc(NC(=O)Nc3ccccc3)c2O[C@@H]1CN(C)CC1CC1	.	.	-0.3	.	.
COc1ccc2cc(C(=O)C3CCCN(C4CCOCC4)C3)ccc2c1 (stereo not given)	0.9	148.2*	-1.9	-3.4	20.1
